Compound activity as filed in PubChem BioAssay.
In the library only some 3.6% were active in any assay of this set; here they are far more common.
S16 F2sN tox – toxic to S16 Pmp22-F2sN Schwann cells | S16 Pmp22-F2sN Schwann cells viability, CellTiter-Glo, 24 h | Potency, µM (series often up to 57.5 µM), without a hit: top-dose activity change, negative = cytotoxicity, usual class: cytotoxic | 0.48% of 43,000 active; also: % is scaled to controls: 0 for no effect and ±100 for the full control effect; nearly all actives have a fitted effect of over 65% in size
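S16 Schwann cells carrying the Pmp22-F2sN reporter, seeded in 1536-well format, were exposed to library compounds for 24 h at 37C. Viability was read as CellTiter-Glo luminescence after 15 min at room temperature.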
PMP22 txn – PMP22 gene transcription modulation; S16 Pmp22-F2sN Schwann cells (luciferase reporters placed in the Pmp22 gene), FLuc/NLuc coincidence luminescence, 24 h; Potency, µM (titrated, usually from 57.5 µM), inactives show top-dose activity change, negative = inhibition, usual class: inhibitors; 2% of 43,000 active; AID 1508649; active = clear falling dose curves in both reporters; inconclusive = both reporters move, but less clearly or upward; inactive = either reporter flat; the % is the NLuc reporter signal; also: % is scaled to controls: 0 for no effect and ±100 for the full control effect
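S16(c9) Schwann cells with FLuc/NLuc coincidence reporter in the Pmp22 3' UTR; compounds pin-transferred, 24 h at 37C. Dual-luciferase read: FLuc first, then NLuc after Stop&Glo, each 10 min at room temperature.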
HTT promoter inh – inhibits huntingtin promoter activity; 0.93% of 48,000 active; HEK293 HTT promoter firefly luciferase reporter, 24 h; AID 1508623; Potency, µM (titrated, usually from 57.5 µM), for the others: at the highest dose activity change, negative = inhibition, usual class: inhibitors; also: nearly all actives have a fitted effect of over 50% in size
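Luminescence was read after Dual-Glo reagent and a 10 min room-temperature incubation. Values were normalized to vehicle (0% activity) and zero RLU (-100% activity). Reporter HEK293 cells had been exposed to compounds (up to 57.5 uM final) for 24 h.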
HTT-AS act – activates huntingtin-antisense promoter activity; HEK293 HTT-AS promoter firefly luciferase reporter, 24 h; response scale: percent change from vehicle, -100% = no light; 0.24% of 48,000 active; Potency, µM (top dose mostly 57.5 µM), for inactives: at the top dose activity change, positive = activation, actives largely listed as activators; also: nearly all actives have a fitted effect of over 55% in size
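Firefly luciferase signal from promoter-reporter HEK293 cells was scaled between vehicle (0%) and zero RLU (-100%). Compounds were tested at final concentrations of up to 57.5 uM over 24 h at 37 degrees C. PTC124 at 50 uM final served as control inhibitor.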
pS6 MEF inh – inhibitors of mTORC1 signaling in Tsc2-/- p53-/- MEF cells; Tsc2-/- p53-/- MEF, phospho-rpS6 immunofluorescence/PI, 24 h; Potency, µM (titrated, usually from 38.3 µM), for the others: top-dose activity change, negative = inhibition, most hits filed as inhibitors; 0.78% of 44,000 active;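 also: plate controls were DMSO for no effect and rapamycin for full effect; nearly all actives have a fitted effect of over 50% in size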
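Readout is phospho-S6 Alexa 488 signal normalized to PI per well, reported as % active cells with thresholds set from rapamycin (7.5 nM) and DMSO controls. Cells: Tsc2-/-, p53-/- MEFs, 24 hrs compound at 37 C; PI cell number serves as viability.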
SKOV3 invasion – inhibitors of ovarian cancer cell adhesion and invasion in omental model; SKOV3ip1-GFP adhesion/invasion on 3D omental model, fluorescence; Potency, µM (titrated, usually from 45.8 µM), for the others: at the top dose activity change, negative = inhibition, usual class: inhibitors; 0.1% of 46,000 active; AID 1963576;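 also: plate controls were DMSO wells for no effect and tomatine positive control wells for full effect; nearly all actives have a fitted effect of over 65% in size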
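qHTS, 4-pt dose (0.36-46 umol/L); SKOV3ip1-GFP, 1,200 cells/well, no FBS; primary omental fibroblast/mesothelial co-culture 48 h pre-grown; 2 h RT + 16 h 37 C; PBS wash, 4% PFA; GFP count 488/509 nm.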
Active calls of the source: *; [ ] = dose if it differs, or a comment. Unless noted, calls follow the shape of the dose curve; as a rule, active = well fitted curve in the direction sought with a large enough effect; inconclusive = small, poorly fitted or top-dose-only effect, or another doubt; inactive = no such curve, though single readings can be large; an effect the other way counts as inactive or inconclusive. Potency is read from the fitted curve at half-maximal effect.

What do the screens show for `Cc1ccc2nc(NC(=O)CSc3nc4c(c(=O)n3-c3ccccc3)SCC4)sc2c1`?
HTT promoter inh: inconclusive; HTT-AS act: -34%; SKOV3 invasion: -5%

Results for COCCNC(=O)C1CCN(C(=O)c2cc3sccc3n2Cc2ccc(Cl)cc2)CC1 ?
S16 F2sN tox: inconclusive; PMP22 txn: 10µM*; HTT promoter inh: inconclusive; HTT-AS act: -51%; pS6 MEF inh: 1%; SKOV3 invasion: inactive

Results for Oc1ccc(OCc2ccccc2)cc1 ?
HTT promoter inh: 11%; HTT-AS act: inconclusive; SKOV3 invasion: 4%

What do the screens show for `COc1ccc(NC(=O)C2CCN(S(=O)(=O)c3cc(-c4noc(C)n4)ccc3C)CC2)cc1`?
S16 F2sN tox: -5%; PMP22 txn: 6%; HTT promoter inh: inconclusive; HTT-AS act: -34%; pS6 MEF inh: -2%; SKOV3 invasion: 2%

Results for Cn1nc(C(=O)NCc2cccc(Cl)c2)c2c1-c1ccccc1S(=O)(=O)C2 ?
S16 F2sN tox: 7%; PMP22 txn: -20%; HTT promoter inh: -15%; HTT-AS act: -14%; pS6 MEF inh: 3%; SKOV3 invasion: 10%

How did CCCCCN(CCC12CC3CC(CC(C3)C1)C2)C(=O)NCCCc1ccncc1 do in these assays?
HTT promoter inh: -5%; HTT-AS act: -6%; SKOV3 invasion: 6%

Results for COc1ccc(Br)cc1C(=O)Nc1nc2ccc(F)cc2s1 ?
S16 F2sN tox: -4%; PMP22 txn: -10%; HTT promoter inh: 100%; HTT-AS act: 1.8µM*; pS6 MEF inh: 6%; SKOV3 invasion: inactive

Results for COc1ccc(CCNC(=O)c2nc(SCc3ccccc3F)ncc2Cl)cc1OC ?
S16 F2sN tox: -4%; PMP22 txn: inconclusive; HTT promoter inh: 18µM*; HTT-AS act: -48%; pS6 MEF inh: -26%; SKOV3 invasion: inactive

How did Cc1ccc(C(=O)Nc2ccc(CN3CCN(C)CC3)c(C(F)(F)F)c2)cc1C#Cc1cnc2cccnn12 do in these assays?
HTT promoter inh: inconclusive; HTT-AS act: -22%; SKOV3 invasion: inconclusive

What do the screens show for `CCc1ccc(C(=O)CC2(O)C(=O)N(Cc3ccc(C)cc3)c3ccccc32)cc1` (centres undefined)?
S16 F2sN tox: -21%; PMP22 txn: inconclusive; HTT promoter inh: -25%; HTT-AS act: -21%; pS6 MEF inh: 12µM*; SKOV3 invasion: inactive

How did COc1ccc(-c2ccc(CCC(=O)O)n2-c2ccccc2O)cc1 do in these assays?
S16 F2sN tox: 4%; PMP22 txn: -54%; HTT promoter inh: 22%; HTT-AS act: 19%; pS6 MEF inh: 13µM*; SKOV3 invasion: -10%

Results for CCOC(=O)c1c(NC(=O)COc2ccc(OC)cc2)sc(C(=O)N(CC)CC)c1C ?
S16 F2sN tox: inconclusive; PMP22 txn: inconclusive; HTT promoter inh: 11µM*; HTT-AS act: -58%; pS6 MEF inh: -1%; SKOV3 invasion: inactive

What do the screens show for `CCCN1CCN(c2ncnc3sc(C(=O)Nc4c(C)cc(C)cc4C)c(C)c23)CC1`?
S16 F2sN tox: 25µM*; PMP22 txn: inconclusive; HTT promoter inh: -10%; HTT-AS act: 10%; pS6 MEF inh: 11%; SKOV3 invasion: 81%

What do the screens show for `O=C(Cn1nc(C(F)(F)F)c2c1CCCC2)Nc1cccc(Cl)c1`?
S16 F2sN tox: 20µM*; PMP22 txn: inconclusive; HTT promoter inh: inconclusive; HTT-AS act: -52%; pS6 MEF inh: -18%; SKOV3 invasion: -10%

How did CCCC1=Nc2cc(C(=O)NCc3ccccc3)ccc2Sc2ccccc21 do in these assays?
S16 F2sN tox: inconclusive; PMP22 txn: 12µM*; HTT promoter inh: inconclusive; HTT-AS act: -37%; pS6 MEF inh: inconclusive; SKOV3 invasion: inconclusive

What do the screens show for `COc1cc(NS(=O)(=O)c2ccc3[nH]c4c(c3c2)CCCCCC4)cc(OC)c1`?
S16 F2sN tox: -17%; PMP22 txn: inconclusive; HTT promoter inh: inconclusive; HTT-AS act: -28%; pS6 MEF inh: inconclusive; SKOV3 invasion: 1%

Results for CN(C)CC(C)(C)CNc1nn2c(-c3ccccc3)nnc2cc1C1CCC1 ?
HTT promoter inh: -22%; HTT-AS act: -27%; SKOV3 invasion: -16%

What do the screens show for `Cc1ccc(Cc2nc3ccccc3nc2SCC(=O)N2CCCCC2C)cc1` (centres undefined)?
S16 F2sN tox: -22%; PMP22 txn: inconclusive; HTT promoter inh: 28µM*; HTT-AS act: -44%; pS6 MEF inh: -13%; SKOV3 invasion: 30%

What do the screens show for `Cc1cc(CS(=O)(=O)c2ccccc2)cc(OCc2ccc(CN3CCC[C@H]3CO)cc2)c1`?
HTT promoter inh: 3%; HTT-AS act: -2%; SKOV3 invasion: 29%

Results for CC(C)N(CCCNC(=O)Nc1ccc(C(C)(C)C)cc1)C[C@H]1O[C@@H](n2cc(Br)c3c(N)ncnc32)[C@H](O)[C@H]1O ?
HTT promoter inh: inconclusive; HTT-AS act: -74%; SKOV3 invasion: -26%

How did COc1ccc(S(=O)(=O)N2CCC(c3nnc(-c4ccccc4C)o3)CC2)c(OC)c1 do in these assays?
S16 F2sN tox: 5%; PMP22 txn: inconclusive; HTT promoter inh: inconclusive; HTT-AS act: -31%; pS6 MEF inh: -24%; SKOV3 invasion: -3%

What do the screens show for `Cc1cc(C=c2sc3nc4ccccc4n3c2=O)c(C)n1-c1ccccc1`?
HTT promoter inh: inconclusive; HTT-AS act: -83%; SKOV3 invasion: -27%

Results for CSc1ccc(CCNC(=O)C(C)n2nc(C)c3sc4ccccc4c3c2=O)cc1 (centres undefined) ?
S16 F2sN tox: 4%; PMP22 txn: 3%; HTT promoter inh: -5%; HTT-AS act: -12%; pS6 MEF inh: 0.52µM*; SKOV3 invasion: 5%
